Data from PubChem BioAssay (EPA / NIEHS).
Records with an inconclusive call do not appear. The source made the active and inactive calls. The calls were made as follows: active = hit-call score of the fitted dose curve at least 0.9, where 1 is the maximum; inconclusive = response in the unintended direction; inactive = score below 0.9.

How the values were obtained:
[1] = TOX21_p53_BLA_p2_viability: Viability Assessment in the Tox21 HCT-116 p53 Agonism Beta-lactamase Assay, Phase 2 (AID 2283591);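 also: compound exposure lasted 16 h at 37 °C; actives lower the ATP signal meaning cytotoxicity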
How it was run: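 HCT-116 p53-bla cells (4000/well) rested 5 h at 37C, then received compounds in DMSO (217-fold dilution) for 16 h at 37C, 5% CO2. After the CCF4 read, CellTiter-Glo was added; ATP luminescence was read after 30 min at room temperature.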

[2] = target: Cellular tumor antigen p53 (Homo sapiens) (UniProt P04637); test: TOX21_p53_BLA_p2_ratio: Tox21 HCT-116 p53 Agonism Beta-lactamase Assay, Ratio, Phase 2 (AID 2283592)
How it was run: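 Read-out is the blue/green (460/530 nm, 405 nm excitation) ratio after 2 h CCF4-AM loading, fitted as gain versus DMSO. Compounds, pinned at 217-fold dilution from DMSO stocks, stayed 16 h on HCT-116 beta-lactamase reporter cells seeded 5 h earlier.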

[3] = target: Cellular tumor antigen p53 (Homo sapiens) (UniProt P04637); test: TOX21_p53_BLA_p3_ratio: Tox21 HCT-116 p53 Agonism Beta-lactamase Assay, Ratio, Phase 3 (AID 2283596)
How it was run: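 Cells were seeded at 4000/well, rested 5 h at 37C, then dosed with DMSO compound solutions (217-fold dilution) for 16 h. CCF4-AM substrate was loaded for 2 h at room temperature, and the 460/530 nm emission ratio was fitted for gain of signal versus DMSO.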

[4] = TOX21_p53_BLA_p4_viability: Viability Assessment in the Tox21 HCT-116 p53 Agonism Beta-lactamase Assay, Phase 4 (AID 2283597);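 also: hits lower the luminescence signal meaning cytotoxicity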
How it was run: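 Cytotoxicity as reduced cellular ATP (CellTiter-Glo luminescence, 30 min room temperature), measured in the same wells following the CCF4 FRET p53 reading. Human HCT-116 cells received compounds in DMSO (217-fold dilution) for 16 h.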

[5] = target: Cellular tumor antigen p53 (Homo sapiens) (UniProt P04637); test: TOX21_p53_BLA_p5_ratio: Tox21 HCT-116 p53 Agonism Beta-lactamase Assay, Ratio, Phase 5 (AID 2283599)
How it was run: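 HCT-116 cells carrying a p53-inducible beta-lactamase reporter were seeded at 4000 cells/well and dosed after 5 h with compound in DMSO (217-fold dilution). After 16 h at 37C, CCF4-AM substrate was added for 2 h, and the 460/530 nm emission ratio was scored as gain-of-signal versus DMSO.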

[6] = TOX21_p53_BLA_p5_viability: Viability Assessment in the Tox21 HCT-116 p53 Agonism Beta-lactamase Assay, Phase 5 (AID 2283600)
How it was run: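 Viability came from CellTiter-Glo ATP luminescence, read after 30 min at room temperature. Before this, HCT-116 p53-bla cells (4000/well) had 16 hours of compound exposure at 37C, with DMSO stocks diluted 217-fold on transfer.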

[7] = target: Cellular tumor antigen p53 (Homo sapiens) (UniProt P04637); test: TOX21_p53_BLA_p4_ratio: Tox21 HCT-116 p53 Agonism Beta-lactamase Assay, Ratio, Phase 4 (AID 2283601)
How it was run: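 HCT116 cells carrying an inducible beta-lactamase reporter were plated at 4000 cells/well, rested 5 h, then exposed to compounds in DMSO (217-fold dilution) for 16 h at 37C. CCF4-AM substrate was loaded 2 h at room temperature; 460/530 nm emission ratio scored gain-of-signal versus DMSO.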

Cellular tumor antigen p53 (Homo sapiens), sequence (P04637 whole entry, looked up): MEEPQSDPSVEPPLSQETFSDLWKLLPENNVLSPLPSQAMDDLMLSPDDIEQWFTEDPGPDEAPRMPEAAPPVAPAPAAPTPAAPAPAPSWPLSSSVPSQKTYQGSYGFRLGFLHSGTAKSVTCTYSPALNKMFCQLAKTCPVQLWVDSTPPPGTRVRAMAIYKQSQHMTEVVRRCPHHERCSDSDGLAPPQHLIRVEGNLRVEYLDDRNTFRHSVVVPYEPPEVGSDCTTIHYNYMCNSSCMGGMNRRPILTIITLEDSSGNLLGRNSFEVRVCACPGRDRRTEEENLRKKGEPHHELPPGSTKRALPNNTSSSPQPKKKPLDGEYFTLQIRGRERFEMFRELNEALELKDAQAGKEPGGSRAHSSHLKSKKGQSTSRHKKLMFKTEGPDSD

SMILES | outcome [1] | outcome [2] | outcome [3] | outcome [4] | outcome [5] | outcome [6] | outcome [7] | AC50 [5] | AC50 [2] | AC50 [4] | AC50 [7]
CC(=O)O[C@H]1C[C@@]2(C)[C@@H](C[C@@H](O)[C@H]3[C@@]4(C)CC[C@@H](O)[C@@H](C)[C@@H]4CC[C@@]32C)/C1=C(\CCC=C(C)C)C(=O)O | inactive | inactive | inactive | inactive | inactive | inactive |  |  |  |  | 
Cc1cc(C(C)(C)C)c(O)c(C)c1CC1=NCCN1 | inactive | inactive | inactive | inactive | inactive | inactive | inactive |  |  |  | 
Clc1nnc(Cl)c2ccccc12 | inactive | inactive | inactive | inactive | inactive | inactive |  |  |  |  | 
Clc1ccc2n[nH]nc2c1 | inactive | inactive | inactive | inactive |  | inactive | inactive | 55.7 µM (active) |  |  | 
NC(=O)[C@H]1O[C@@H](O)[C@H](O)[C@@H](O)[C@@H]1O | inactive | inactive | inactive | inactive | inactive | inactive |  |  |  |  | 
CCN(CC)CCOc1ccc2nc(N(C)C)sc2c1 | inactive | inactive | inactive | inactive | inactive | inactive |  |  |  |  | 
O=C(Nc1ccc(C(=O)O)c(O)c1)c1ccccc1 | inactive | inactive | inactive | inactive | inactive | inactive | inactive |  |  |  | 
CCCCOC(=O)CC | inactive | inactive | inactive | inactive | inactive | inactive |  |  |  |  | 
CS(=O)(=O)c1ccc([C@@H](O)[C@@H](CO)NC(=O)C(Cl)Cl)cc1 | inactive | inactive | inactive | inactive | inactive | inactive | inactive |  |  |  | 
C[C@@H](O)[C@H](N)C(=O)O | inactive | inactive | inactive | inactive | inactive | inactive | inactive |  |  |  | 
C=C1C[C@@]23CC[C@H]4[C@@](C)(CCC[C@@]4(C)C(=O)O[C@@H]4O[C@H](CO)[C@@H](O)[C@H](O)[C@H]4O)[C@@H]2CC[C@]1(O[C@@H]1O[C@H](CO)[C@@H](O)[C@H](O[C@@H]2O[C@H](CO)[C@@H](O)[C@H](O)[C@H]2O)[C@H]1O[C@@H]1O[C@H](CO)[C@@H](O)[C@H](O)[C@H]1O)C3 | inactive | inactive | inactive | inactive | inactive | inactive | inactive |  |  |  | 
CC(C)Nc1ccccc1 | inactive | inactive | inactive | inactive | inactive | inactive | inactive |  |  |  | 
ClC(Cl)(Cl)c1ccc(C(Cl)(Cl)Cl)cc1 | inactive | inactive | inactive | inactive | inactive | inactive |  |  |  |  | 
CCOC(=O)OC(C)OC1=C(C(=O)Nc2ccccn2)N(C)S(=O)(=O)c2ccccc21 (stereo unspecified) | inactive | inactive | inactive | inactive | inactive | inactive | inactive |  |  |  | 
NCc1ccccc1CC(=O)N[C@@H]1C(=O)N2C(C(=O)O)=C(CSc3nnnn3CC(=O)O)CS[C@H]12 | inactive | inactive | inactive | inactive | inactive | inactive |  |  |  |  | 
O=C(Nc1ccc([N+](=O)[O-])cc1)Nc1ccc([N+](=O)[O-])cc1 | inactive | inactive | inactive | inactive | inactive | inactive | inactive |  |  |  | 
CO/N=C(\C(=O)N[C@@H]1C(=O)N2C(C(=O)[O-])=C(C[n+]3ccc(N)n3CCO)CS[C@H]12)c1csc(N)n1 | inactive | inactive | inactive | inactive | inactive | inactive |  |  |  |  | 
NS(=O)(=O)c1cc2c(cc1Cl)NC=NS2(=O)=O | inactive | inactive | inactive | inactive | inactive | inactive | inactive |  |  |  | 
Oc1cc(O)c2c(c1)O[C@H](c1ccc(O)c(O)c1)[C@H](O)C2 | inactive | inactive | inactive | inactive | inactive | inactive |  |  |  |  | 
Nc1ccc(Oc2ccc(Cl)cc2)cc1 | inactive | inactive | inactive | inactive | inactive | inactive | inactive |  |  |  | 
CC1=Nc2ccccc2C1(C)C | inactive | inactive | inactive | inactive | inactive | inactive | inactive |  |  |  | 
CC(=O)N/N=C/c1ccc([N+](=O)[O-])o1 | inactive |  | inactive |  |  | inactive |  | 34.9 µM (active) | 42.3 µM (active) | 40.9 µM (active) | 41.3 µM (active)
Cc1cc(C)cc(N)c1 | inactive | inactive | inactive | inactive | inactive | inactive | inactive |  |  |  | 
CCc1cccc2c3c([nH]c12)C(CC)(CC(=O)O)OCC3 (stereo unspecified) | inactive | inactive | inactive | inactive | inactive | inactive | inactive |  |  |  | 
Brc1c2ccccc2cc2ccccc12 | inactive | inactive | inactive | inactive | inactive | inactive | inactive |  |  |  | 
